The campaign covered roughly 48,000 compounds. About 13,000 (27%) showed an effect of 50% or more. Some of the results follow.

The experiment has as its system Wolbachia pipientis. Nature of the experiment: Anti-Wolbachia Cell-Based Screen. The settings on record: 5 µM. The class given is functional. Details: scale not given: in the data most compounds retested in dose-response had high values.
As for `CCN1Cc2c(C(=O)NC(C)C)ncn2-c2ccccc2S1(=O)=O`, the “Percent Effect” value is listed as -5.811%.
In the case of `Cc1nn(C)c(N(C)C)c1CNCc1cccc(CN(C)C)c1.Cl`, the “Percent Effect” value is on record as 9.174%.
For the molecule `CCS(=O)(=O)N1CCCC(Cc2cnccn2)C1` (stereo not given), the “Percent Effect” value is 118.2%.
Take `CN(CCO)c1ncc(-c2ccc(NC(=O)[C@@H]3CCCCN3)cc2)cn1`: the “Percent Effect” value worked out at 112.4%.
As to `CC(C(=O)N1CCc2sccc2C1)N1CCC(N2CCCC2)CC1` (stereo not given), the “Percent Effect” value is -24.52%.
For `O=C(c1cnccn1)N1CCN(c2ccnc3ccsc23)CC1`, the “Percent Effect” value was 3.546%.
In the case of `O=C(NCCn1ccnc1)NCC(c1ccco1)N1CCCCC1` (stereo not given) it was -2.241%; in that of `COc1ncccc1NC(=O)N1CCC(c2ccc(O)cc2)CC1`, -2.726%.
As for `Cc1cc(C[C@@H]2CCC[C@H]2NCc2cccc(F)c2F)on1.O=C(O)CC(O)(CC(=O)O)C(=O)O`, the “Percent Effect” value is recorded as 111.2%.
On to `O=C(c1cccc2c1OCO2)N1CCCCC1Cn1cccn1` (stereo not given), for which the “Percent Effect” value was -4.366%.
As to `COCCN1CCO[C@H]2CCN(C(=O)c3cccs3)CC[C@@H]21.O=C(O)C(F)(F)F`, the “Percent Effect” value is 9.308%.
In the case of `COCCO[C@H]1CCN(Cc2cccs2)[C@H]1Cc1cccnc1.O=C(O)C(F)(F)F.O=C(O)C(F)(F)F`, the “Percent Effect” value is listed as -0.3476%.
As for `CCC[C@@H]1CN(C(=O)c2ccccc2-c2ncc[nH]2)C[C@H]1N(C)C`, the “Percent Effect” value is listed as 29.83%.
As for `CN(C)c1ccnc(N2CCC(NCCOc3ccccc3)CC2)n1`, the figure is -8.661%.
As for `N#CC1(NC(=O)CNCCn2cccn2)CCCCC1`, the “Percent Effect” value is reported as 0.8723%.
As for `CC[C@H](C)Nc1ncc(-c2cccc(NC(=O)CNC)c2)cn1`, the figure is 114.1%; as for `Cc1ccoc1C(=O)NC1CCN(Cc2csc3c(F)cccc23)CC1`, 2.463%.
Turning to `O=C(c1cc2c(s1)CCC2)N1CCN(c2cnccn2)CC1`, the “Percent Effect” value is 87.73%.
In the case of `CC(=O)N1CCC(NC(=O)c2cc(Cl)ccc2O)CC1` it was 5.076%; in that of `CC(NCCc1nccn1Cc1ccccc1)c1ccsc1` (stereo not given), 1.494%; in that of `CN(C)CC1CN(Cc2cccc(C(=O)N(C)C)c2)CCO1` (stereo not given), 13.75%.
For `O=C1NCCCc2[nH]c(-c3nc(C4CC4)no3)nc21`, the “Percent Effect” value is -6.286%.
For `O=C(CCN1CCSCC1c1ccccc1)N1CCOCC1` (stereo not given), the “Percent Effect” value was 2.279%.
`O=C(O)C(F)(F)F.O=C(O)C(F)(F)F.c1ccc(CN2CCc3ncnc(C4CC4)c3CC2)nc1`: the “Percent Effect” value was found to be -2.713%.
Take `c1ccc(-c2nc(CN3CCOC(Cn4cncn4)C3)cs2)cc1` (stereo not given): the “Percent Effect” value came out at 125.5%.
Take `O=C1[C@@H]2CN(Cc3cc4ccccc4o3)C[C@]2(C(=O)O)CN1CC1CC1`: the “Percent Effect” value was -11.55%.
Take `CC(C)CC(O)C1CCN(C(=O)c2ccc(C(C)C)[nH]c2=O)CC1` (stereo not given): the “Percent Effect” value is -16.76%.
As to `CC(CCc1ccccc1)NC(=O)CNCCCN1CCOCC1.O=C(O)C(=O)O` (stereo not given), the “Percent Effect” value stood at 7.217%.
Take `COCCN1CCc2ncnc(NC3CC3)c2CC1`: the “Percent Effect” value stood at 94.73%.
With `COc1ccc(F)cc1C(C)NC(=O)c1nnc(C)s1` (stereo not given), the “Percent Effect” value is on record as 1.178%.
Turning to `CC(C)Nc1ncnc2c1CCN(C(=O)NCc1cccnc1)CC2.O=C(O)C(F)(F)F`, the “Percent Effect” value is -1.871%.
For `COc1cc2c(c(OC)c1OC)CCN(CCn1nc(C)cc1C)CC2`, the “Percent Effect” value came to 72.3%.
For `Cc1ccc(NS(=O)(=O)c2cnn(-c3ccccc3)c2)c(C(=O)O)c1`, the “Percent Effect” value came to 131.3%.
As for `Fc1cccc(-c2nc(CN3CCCCC3Cn3cncn3)co2)c1` (stereo not given), the “Percent Effect” value worked out at -6.024%.
With `COc1ccccc1NCC(=O)NCc1ccc(-c2ccn[nH]2)cc1`, the “Percent Effect” value is given as -17.15%.
For the molecule `Cc1ccsc1CN(C)C(=O)c1ccc(N2CCOCC2)c(F)c1`, the “Percent Effect” value is recorded as 8.665%.
`CN(Cc1ccccc1)CC(O)Cn1cnc2c(cnn2C)c1=O` (stereo not given): the “Percent Effect” value is given as -10.76%.
For the molecule `NC(=O)C1Cn2ccnc2C2(CCN(C(=O)c3ccncc3)CC2)O1` (stereo not given), the “Percent Effect” value is reported as 116.6%.
Take `Cc1cccc(S(=O)(=O)NC(=O)c2ccc3c(c2)nnn3C)c1`: the “Percent Effect” value came to -16.64%.
On to `CN(Cc1nnc2n1CCC2)S(=O)(=O)c1ccc(Br)cc1Cl`, for which the “Percent Effect” value is listed as 10.86%.
For the molecule `N#Cc1ccnc(N2CCC(NCCN3CCOCC3)CC2)c1`, the “Percent Effect” value was -1.692%.
On to `COC1CCN(C(=O)CC(C)(C)C)CC(=O)N(C)c2ccccc21` (stereo not given), for which the “Percent Effect” value was found to be 108.9%.
On to `O=C(O)C(F)(F)F.O=C(O)C(F)(F)F.c1cncc(C2COC3(CCN(Cc4ccsc4)CC3)C2)c1` (stereo not given), for which the “Percent Effect” value is on record as 104.8%.
With `CCCN(CCC)Cc1nnsc1Cl`, the “Percent Effect” value is -13.3%.
As to `Cc1nn(CCO)c(C)c1CNC1CCc2c(Cl)cccc21` (stereo not given), the “Percent Effect” value is 9.566%.
Turning to `N#Cc1cccc(NC2CC(=O)N(Cc3ccccc3Cl)C2)n1` (stereo not given), the “Percent Effect” value is -1.238%.
Turning to `CN1CCc2[nH]cnc2C12CCN(C(=O)c1noc3c1CCCC3)CC2`, the “Percent Effect” value was 33.96%.
Take `COc1ccc2cc(C3CN(C(=O)N(C)C)CCO3)ccc2c1` (stereo not given): the “Percent Effect” value came to 8.393%.
`COCCc1noc(CN(C)c2nc(C)nc(C)c2C)n1`: the “Percent Effect” value is listed as 89.33%.
As for `Cc1cccc(Nc2c(C#N)c(=O)n(C)c(=O)n2C)c1`, the “Percent Effect” value is listed as -3.383%.
With `Cc1ccc(-n2cc(S(=O)(=O)Nc3cccc(C(=O)O)c3C)cn2)cc1`, the “Percent Effect” value is given as 125.3%.
As for `CCOc1cc(C)ccc1NS(=O)(=O)c1cc(C)c(C(=O)O)s1`, the figure is -7.525%.
As to `Cc1ccc(C(=O)N2CCCCC2c2[nH]ncc2S(C)(=O)=O)cn1` (stereo not given), the “Percent Effect” value was 107.9%.
As for `CCOc1cc(=O)n2c(c1C(=O)OCc1cccc(C)c1)CCCC2`, the figure is 85.47%; as for `Cc1ccc(N2CCCN(C(=O)C(C)OCC3CC3)CC2)nn1` (stereo not given), -0.6%.
With `COc1ccc(Cl)cc1C(=O)N1CCOC2(CNCCOC2)C1` (stereo not given), the “Percent Effect” value is given as -14.44%.
Take `Cn1cc(CCCNC(=O)NCC(O)c2ccsc2)cn1` (stereo not given): the “Percent Effect” value is -8.721%.
As for `Cc1ccnc(OC[C@]23COC[C@H]2CN(C(=O)c2ncccn2)C3)n1`, the figure is 94.44%; as for `CC(C)C(=O)N1CC[C@@H]2[C@H](CC1)N(Cc1cccnc1)CCS2(=O)=O.O=C(O)C(F)(F)F.O=C(O)C(F)(F)F`, 86.93%; as for `Cn1cc(CC(=O)N2CCOC(c3nc(C(C)(C)C)n[nH]3)C2)cn1` (stereo not given), -9.292%.
As for `Cc1nc(C2CCCN2CCc2cccs2)no1` (stereo not given), the figure is -9.357%; as for `Cc1ccc(-c2n[nH]cc2CNCC2CCS(=O)(=O)C2)o1` (stereo not given), -39.75%; as for `CS(=O)(=O)Cc1ccc(OCc2ccc(F)cc2)cc1`, -17.41%.
As for `Cn1cc(C(=O)N2CCCC(Cc3nccs3)C2)cn1` (stereo not given), the figure is -5.021%; as for `O=C(O)CCc1cc2n(n1)CCCN(C(=O)c1ccc(F)cc1F)C2`, -66.14%; as for `Cc1cc(NCCNS(=O)(=O)c2cccc(Cl)c2)nc(C)n1`, 15.59%.
With `CCCc1ccc(CN2C[C@H]3C(=O)N(CC4CC4)C[C@@]3(C(=O)O)C2)o1`, the “Percent Effect” value is listed as -18.71%.
Take `COCCN1CCO[C@@H]2CN(C(=O)Cc3ccccc3)CC[C@@H]2C1.O=C(O)C(F)(F)F`: the “Percent Effect” value came out at 12.5%.
As for `Cc1ccc([C@H]2CN(C(C)C)C[C@@H]2NS(=O)(=O)N2CCOCC2)o1`, the figure is -9.511%.
As for `Cc1nn(C)cc1-c1ccnc(N2CCN(c3cnccn3)CC2)n1`, the “Percent Effect” value is reported as 17.52%.
Regarding `CS(=O)(=O)NCc1ccc(NC(=O)CC2=CCCCC2)cc1`, the “Percent Effect” value is reported as 0.7476%.
As for `Cc1ncc(C(=O)Nc2cncnc2N(C)C)c(Cl)c1Cl`, the “Percent Effect” value is on record as -6.041%.
On to `N#Cc1cccnc1NCCNC(=O)NCCSC(F)(F)F`, for which the “Percent Effect” value is 18.52%.
Regarding `O=C1NCCN1C1CCCN(Cc2coc(-c3ccc(F)cc3)n2)C1` (stereo not given), the “Percent Effect” value is -1.248%.
Regarding `O=C1CO[C@@H]2CN(S(=O)(=O)c3ccccc3)C[C@H]2N1CC1CC1`, the “Percent Effect” value is recorded as -2.601%.

These data come from ChEMBL document CHEMBL3988442, “University of Dundee, Small-Polar-MMV Screening Library” (2021).
